PubChem BioAssay AID651599 (National Center for Advancing Translational Sciences (NCATS), 2012)
Inconclusive results are not listed. Activity calls are given as the source filed them. Calls come from the whole dose curve; as a rule, active = well fitted inhibition curve with a large enough effect; inconclusive = small, poorly fitted or top-dose-only effect; inactive = no such curve, though single readings can be large or run the other way.

Biological target: Tumor susceptibility gene 101 protein (Homo sapiens) (UniProt Q99816)
Sequence (Q99816 whole entry, looked up): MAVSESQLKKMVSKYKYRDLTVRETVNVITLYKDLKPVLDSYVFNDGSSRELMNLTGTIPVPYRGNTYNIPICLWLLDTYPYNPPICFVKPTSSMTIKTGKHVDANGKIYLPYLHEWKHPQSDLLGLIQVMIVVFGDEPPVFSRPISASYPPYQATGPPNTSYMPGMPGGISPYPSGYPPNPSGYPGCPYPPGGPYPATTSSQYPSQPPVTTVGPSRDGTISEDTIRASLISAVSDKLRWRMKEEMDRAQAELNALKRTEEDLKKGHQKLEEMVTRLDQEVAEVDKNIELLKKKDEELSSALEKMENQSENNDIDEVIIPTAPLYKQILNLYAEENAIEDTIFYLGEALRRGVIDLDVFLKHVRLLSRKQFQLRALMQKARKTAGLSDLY
Experiment: qHTS Assay for Iinhibitors of HIV-1 Budding by Blocking the Interaction of PTAP/TSG101: Hit Validation in TR assay
Settings: Tsg101 binding domain + Texas Red-labeled PTAP peptide, fluorescence polarization, 20 min; series mostly up to 57.5 µM
Summary of the method: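 Fluorescence polarization: Tsg101 binding domain (10 uM final) with Texas Red-labelled PTAP peptide (50 nM final) in HEPES pH 7.5, 0.15 M NaCl, Tween 20, EDTA, TCEP; 20 min binding at room temperature after compound addition.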
Potency is the fitted concentration of half-maximal effect.

Potency, inactive:
COc1ccc2c(C=Nc3c(C)n(C)n(-c4ccccc4)c3=O)c(O)n(Cc3ccco3)c(=O)c2c1
O=C1Nc2ccc(Cl)cc2C12Nc1ccccc1-c1nnc(SCc3ccccc3F)nc1O2 (centres undefined)
O=C(O)c1ccccc1C1=Nc2ccc(O)cc2Oc2cc(O)ccc21
O=C(NCc1ccco1)c1cccc2c1C(=O)c1ccc(N3CCC(Cc4ccccc4)CC3)cc1S2(=O)=O
CCC(=O)Nc1ccc(NC(=O)C23CC4CC(CC(C4)C2)C3)cn1
Nc1cnccc1C(=O)O
O=[N+]([O-])c1cc(Cl)c2cccnc2c1O
CCC/C(C#Cc1ccc(N(C)C)cc1)=C1/c2ccccc2C(=O)N1c1ccccc1
O=C(CC1CC2CCC1C2)NCc1cccs1 (centres undefined)
COc1ccc(OC)c(/C=C2\N=C(c3ccccc3)OC2=O)c1
CC1=CC(=C(C#N)c2nc3ccccc3s2)C=C(C)N1c1ccc(F)cc1
O=S(=O)([N-]c1nc2ccccc2nc1-[n+]1ccc(-c2ccncc2)cc1)c1ccccc1
O=C1c2cccc3c([N+](=O)[O-])ccc(c23)C(=O)N1c1ccc(Cl)cn1
CCCCN(C)C1=CC2=CC(=C(C#N)C#N)CCC2CC1 (centres undefined)
C/C(O)=c1/ccc2cccc3nc(C)nc1c23
CC(=O)c1ccc(N2C(=O)C3C(C2=O)C(C(=O)c2ccc(Cl)cc2)N2CCCC32)cc1 (centres undefined)
COc1ccc(-c2onc3ccc(C(C)=O)cc23)cc1
COc1cccc2c1C(=O)c1c(O)c3c(c(O)c1C2=O)CC(O)(C(C)=O)CC3OC1CC(N(C)C)C(O)C(C)O1 (centres undefined)
Cc1ccccc1-n1c(SCc2c(C)noc2C)nnc1-c1cccnc1
Cn1c(=O)c2[nH]c(COc3ccccc3)nc2n(C)c1=O
CCCn1nc(-c2ccccc2)c2nc3ccccc3nc21
CN1CCCc2cc3c(C(F)(F)F)cc(=O)oc3nc21
CCn1c(C)cc(C=C2C(=O)c3ccccc3C2=O)c1C
Cc1cc2nc3c(=O)[nH]c(=O)[nH]c3nc2c([N+](=O)[O-])c1N
Cc1cccc(-n2c(O)c(C=Nc3ccc4c(c3)OCO4)c3ccccc3c2=O)n1
Cc1ccc2nc(-c3ccco3)c(Nc3ccccc3)n2c1
O=c1nc2c(O)cccn2c2c1c(=O)[nH]c1ccccc12
C=CCn1c(=O)/c(=C/c2ccc(C)o2)s/c1=C(/C#N)C(=O)c1ccccc1
Cn1c(=O)c2nc3ccc(NC(=O)C(F)(F)F)cc3nc2n(C)c1=O
CC1=CC(=C(C#N)c2nc3ccccc3s2)C=C(C)N1CC1CCCO1 (centres undefined)
Cc1cc2c(cc1C)NC(c1c(C)n(C)n(-c3ccccc3)c1=O)C1=C(CC(C)(C)CC1=O)N2 (centres undefined)
COC(=O)C[n+]1cccc2ccccc21
COc1cccc2c1C(=O)c1c(O)c3c(c(O)c1C2=O)CC(O)(C(C)=O)CC3OC1CC(O)C(O)C(C)O1 (centres undefined)
O=[N+]([O-])c1cc(Cl)cc(/C=N/n2cnnc2)c1O
Cc1cc[n+](-c2[nH]c(=O)sc2/C=N/NC([S-])=Nc2ccccc2)cc1C

Potency, active:
CCN(CC)c1ccc2c(-c3ccc(S(=O)(=O)O)cc3S(=O)(=O)[O-])c3ccc(=[N+](CC)CC)cc-3oc2c1 0.13 µM
O=C(C1=NN(c2ccccc2)C2C(=O)N(c3cccc(Cl)c3)C(=O)C12)c1ccccc1 (centres undefined) 29.1 µM
Cn1c(=O)c(N)c2c3c(c(Br)ccc31)C(=O)c1ccccc1-2 18.3 µM
O=C(O)[C@@H]1[C@H]2C[C@H]3c4[nH]c5ccccc5c4CCN3C[C@@H]2CC[C@@H]1O 13 µM
